Measured values from PubChem BioAssay (Tox21).
Inconclusive results are not listed. Unmarked numbers belong to inactive results. Active and inactive are the calls of the source. Calls come from the whole dose curve; as a rule, active = well fitted cell-killing curve with a large enough effect in the repeat runs; inconclusive = weak or mixed curves, or effect the other way; inactive = flat fitted curve, though single readings scatter.

Test: qHTS assay to identify small molecule agonists of the TGF-beta/Smad signaling pathway - cell viability counter screen (AID 1346829); note: top concentration of the series differs between compounds; nearly all actives have a fitted effect of over 45% in size
Details: SBE-bla HEK293T viability, CellTiter-Glo luminescence, 5 h; series mostly up to 76.8 µM; activity change, negative = cytotoxicity: at the top concentration
Text: National Center for Advancing Translational Sciences [NCATS]
NIH Chemical Genomics Center [NCGC]
U.S. Environmental Protection Agency [EPA]
National Institutes of Environmental Health Sciences [NIEHS]
National Toxicology Program [NTP]
U.S. Food and Drug Administration [FDA]
Transforming growth factor beta (TGF-beta) superfamily consists of a large number of structurally related dimeric proteins that act as hormones or local mediators in regulating a wide range of biological functions. This superfamily includes TGF-betas themselves, the bone morphogenetic proteins (BMPs) and the activins. These ligands induce oligomerization of serine/threonine receptor kinases and phosphorylate the cytoplasmic signaling molecules of Smad protein family. CellSensor SBE-bla HEK 293T cell line (Life Technologies, Carlsbad, CA), responsive to TGF-beta was used to screen Tox21 10K compound library for identification of agonists/antagonists of the Smad signaling pathway. This cell line contains a beta-lactamase reporter gene under control of the Smad binding element (SBE) stably integrated into HEK 293T cells. Also cytotoxicity of the compounds was tested in parallel by measuring the cell viability using CellTiter-Glo assay system in the same wells.
Tox21 Assay Protocol Summary:
SBE-bla HEK 293T cells were dispensed at 4,000/well in 6 uL of assay medium into black wall/clear-bottom 1536-well plates using a Multidrop Combi (ThermoFisher Scientific, Waltham, MA) dispenser. After the assay plates were incubated at 37 C and 5% CO2 for an overnight, 23 nL of compounds dissolved in DMSO, positive controls or DMSO only was transferred to the assay plate by a Pintool station (Kalypsys, San Diego, CA). The assay plates were incubated at 37 C and 5% CO2 for 5 hr. One uL of LiveBLAzer B/G FRET substrate (Life Technologies) was added using a Flying Reagent Dispenser (FRD, Aurora Discovery, San Diego, CA) and the plates were incubated at room temperature for 2 hr. Fluorescence intensity (405 nm excitation, 460 nm and 530 nm emissions) was measured using an Envision plate reader (PerkinElmer, Shelton, CT). For cytotoxicity read, 4 uL of CellTiter-Glo reagent (Promega Corporation, Madison, WI) was added to each well of the assay plates using FRD. After 30min incubation at room temperature, the luminescence intensity was measured using ViewLux plate reader (PerkinElmer).
% is set by controls: 0 for no effect and ±100 for the full control effect.

**Q.** With `O=C(N/N=C/c1ccc([N+](=O)[O-])o1)c1ccc(O)cc1` as the compound, how does the “activity change, negative = cytotoxicity” value read?
**A.** The value was -14.3% [at 35.3 µM].

**Q.** For `COCc1c(C(C)C)nc(C(C)C)c(/C=C/[C@@H](O)C[C@@H](O)CC(=O)O)c1-c1ccc(F)cc1`, which outcome is on record?
**A.** Its outcome is “inactive”.

**Q.** With `Cc1cc(C(=C2C=CC(=Nc3ccc(S(=O)(=O)O)cc3S(=O)(=O)O)C=C2)c2ccc(Nc3ccc(S(=O)(=O)O)cc3)cc2)ccc1N` as the compound, how does the “activity change, negative = cytotoxicity” value read?
**A.** The value was 2.52% [at 35.3 µM].

**Q.** For `N#C/C(=C1/SC[C@@H](c2ccc(Cl)cc2Cl)S1)n1ccnc1`, which “activity change, negative = cytotoxicity” value is on record?
**A.** The value was -0.139% [at 35.3 µM].

**Q.** For `CCC(=O)OC/C=C/c1ccccc1`, which outcome is on record?
**A.** The outcome was “inactive”.

**Q.** With `CC(C)(C)C(=O)C(Oc1ccc(Cl)cc1)n1ccnc1` (stereo not given) as the compound, how does the “activity change, negative = cytotoxicity” value read?
**A.** The value was 2.71% [at 35.3 µM].

**Q.** For `CCN(CC)CCNC(=O)c1ccc(NC(C)=O)cc1`, which “activity change, negative = cytotoxicity” value is on record?
**A.** The value was -4.69% [at 35.3 µM].

**Q.** With `CO[C@@]12[C@H](COC(N)=O)C3=C(C(=O)C(C)=C(N)C3=O)N1C[C@@H]1N[C@@H]12` as the compound, how does the “activity change, negative = cytotoxicity” value read?
**A.** The value was 4.29% [at 35.3 µM].

**Q.** Which “activity change, negative = cytotoxicity” value does the source give for `CCCCC(CC)CNCC(CC)CCCC` (stereo not given) here?
**A.** The value was 3.32%.

**Q.** With `O=c1[nH]c2ccc(S(=O)CCN3CCC(Cc4ccc(F)cc4)CC3)cc2o1` (stereo not given) as the compound, how does the “activity change, negative = cytotoxicity” value read?
**A.** The value was 0.259%.

**Q.** For `CC(C)C(=O)O`, which “activity change, negative = cytotoxicity” value is on record?
**A.** The value was 0.408%.

**Q.** For `Cc1cnc(C)c(C)n1`, which “activity change, negative = cytotoxicity” value is on record?
**A.** The value was -22.1%.

**Q.** With `CCCOC(=O)c1ccc(N)cc1` as the compound, how does the “activity change, negative = cytotoxicity” value read?
**A.** Its value is -2.2% [at 35.3 µM].

**Q.** Which “activity change, negative = cytotoxicity” value does the source give for `Cn1c(=O)c2c(ncn2CC(=O)O)n(C)c1=O` here?
**A.** Its value is 8.25% [at 35.3 µM].

**Q.** Which “activity change, negative = cytotoxicity” value does the source give for `CCCCC/C(=C\c1ccccc1)CO` here?
**A.** The value was -18.1%.

**Q.** Which “activity change, negative = cytotoxicity” value does the source give for `Cc1ccc(S)cc1` here?
**A.** Its value is 4.88%.

**Q.** Which “activity change, negative = cytotoxicity” value does the source give for `CC1C2CC(CC2C2CCCC(O)C2)C1(C)C` (stereo not given) here?
**A.** The value was -9.4%.

**Q.** For `c1cnc2c(n1)CCCC2`, which “activity change, negative = cytotoxicity” value is on record?
**A.** Its value is 9.43%.

**Q.** For `Cc1ccc(S(=O)(=O)NC2CCCCC2)cc1`, which “activity change, negative = cytotoxicity” value is on record?
**A.** Its value is -1.35%.

**Q.** Which “activity change, negative = cytotoxicity” value does the source give for `CC#N` here?
**A.** The value was 17.1%.

**Q.** For `O=C(O)c1cccnc1C(=O)O`, which “activity change, negative = cytotoxicity” value is on record?
**A.** The value was 32%.

**Q.** For `CC(C)(C)C(=O)O`, which “activity change, negative = cytotoxicity” value is on record?
**A.** Its value is -7.59%.

**Q.** With `CC(=O)[C@H]1CC[C@H]2[C@@H]3C[C@H](C)C4=CC(=O)CC[C@]4(C)[C@H]3[C@@H](O)C[C@]12C` as the compound, how does the “activity change, negative = cytotoxicity” value read?
**A.** Its value is 5.36% [at 35.3 µM].

**Q.** For `CCOC(=O)/C=C/C(=O)O`, which “activity change, negative = cytotoxicity” value is on record?
**A.** The value was 0.585%.

**Q.** Which “activity change, negative = cytotoxicity” value does the source give for `CCCCC(=O)O[C@]1(C(=O)CO)[C@@H](C)C[C@H]2[C@@H]3CCC4=CC(=O)C=C[C@]4(C)[C@@]3(F)[C@@H](O)C[C@@]21C` here?
**A.** The value was 1.77%.

**Q.** With `CCOC(=O)C(C)Oc1ccc(Oc2nc3ccc(Cl)cc3o2)cc1` (stereo not given) as the compound, how does the “activity change, negative = cytotoxicity” value read?
**A.** Its value is -5.53%.

**Q.** Which “activity change, negative = cytotoxicity” value does the source give for `O=C(CCCN1CCC(O)(c2ccc(Br)cc2)CC1)c1ccc(F)cc1` here?
**A.** Its value is 9.3% [at 35.3 µM].

**Q.** Which “activity change, negative = cytotoxicity” value does the source give for `CC(N)CN` (stereo not given) here?
**A.** Its value is 1.24%.

**Q.** With `CC1=CC(O)CC(C)(C)C1` (stereo not given) as the compound, how does the “activity change, negative = cytotoxicity” value read?
**A.** Its value is -0.445%.

**Q.** With `COC(=O)c1cc(Cl)ccc1NS(=O)(=O)C(F)(F)F` as the compound, how does the “activity change, negative = cytotoxicity” value read?
**A.** Its value is 4.7% [at 35.3 µM].

**Q.** Which “activity change, negative = cytotoxicity” value does the source give for `CCOC(=O)c1ccccc1OC` here?
**A.** The value was 8.29%.

**Q.** For `Cc1c(C(=O)NN2CCCCC2)nn(-c2ccc(Cl)cc2Cl)c1-c1ccc(Cl)cc1`, which “activity change, negative = cytotoxicity” value is on record?
**A.** The value was -0.596% [at 35.3 µM].

**Q.** For `CC(=O)OCC(=O)[C@H]1CC[C@H]2[C@@H]3CCC4=CC(=O)CC[C@]4(C)[C@H]3CC[C@]12C`, which “activity change, negative = cytotoxicity” value is on record?
**A.** Its value is -4.22% [at 35.3 µM].

**Q.** With `CCN(Cc1cccc(S(=O)(=O)O)c1)c1ccc(C(=C2C=CC(=[N+](CC)Cc3cccc(S(=O)(=O)[O-])c3)C=C2)c2ccccc2)cc1` as the compound, how does the “activity change, negative = cytotoxicity” value read?
**A.** The value was 12.8% [at 35.3 µM].

**Q.** With `CC(CCc1ccc2c(c1)OCO2)NN` (stereo not given) as the compound, how does the “activity change, negative = cytotoxicity” value read?
**A.** Its value is -2.17% [at 35.3 µM].

**Q.** For `CCCOCCOCCO`, which “activity change, negative = cytotoxicity” value is on record?
**A.** Its value is 1.57%.

**Q.** Which “activity change, negative = cytotoxicity” value does the source give for `CCc1nn(CCCN2CCN(c3cccc(Cl)c3)CC2)c(=O)n1CCOc1ccccc1` here?
**A.** Its value is -1.85% [at 35.3 µM].

**Q.** With `CC1(C)O[C@@H]2C[C@H]3[C@@H]4CCC5=CC(=O)C=C[C@]5(C)[C@H]4[C@@H](O)C[C@]3(C)[C@]2(C(=O)CO)O1` as the compound, how does the “activity change, negative = cytotoxicity” value read?
**A.** Its value is -0.381% [at 35.3 µM].

**Q.** Which “activity change, negative = cytotoxicity” value does the source give for `O=C(O)c1ccccc1NCCc1ccccc1` here?
**A.** The value was 1.82% [at 35.3 µM].

**Q.** For `O=C(O)Cc1ccc(-c2ccccc2)cc1`, which “activity change, negative = cytotoxicity” value is on record?
**A.** Its value is -14.8% [at 35.3 µM].
